Results on 24 compounds are retold here after PubChem BioAssay (EPA / NIEHS).

Structures are written as SMILES. Records with an inconclusive call do not appear. Calls of active or inactive are those of the source. How the source made its calls: active means hit-call score of the fitted dose curve at least 0.9, where 1 is the maximum; inconclusive means response in the unintended direction; inactive means score below 0.9.

The assay can be described thus: ACEA_AR_agonist_AUC_viability: ACEA Biosciences xCELLigence Real-Time Cell Analysis on Androgen Receptor Agonism for Viability (AID 2283775).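 On AC50: viability read 80 hours after compound addition.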 In a few lines: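 Real-time impedance tracking of 22Rv1 growth, readings every 5 min for 5 h then hourly; area-under-curve viability endpoint at 80 hours, relative to DMSO. Compounds at eight concentrations, 1:4 steps, top 100 uM, n = 2.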
`CC(C)C1CCC(Cc2ccc(Cl)cc2)C1(O)Cn1cncn1` (centres undefined): the compound was classed as inactive.

Take `CC(C)(OO)c1ccccc1`: the compound was called inactive.

`O=c1[nH]c(=O)[nH]c(=O)[nH]1`: the result was inactive.

As to `CC(=O)[O][Hg][c]1ccccc1`, the AC50 is 1.68 µM (active).

Regarding `Clc1ccc(C2(Cn3cncn3)CC(Br)CO2)c(Cl)c1` (centres undefined), the call was inactive.

As to `O=C/C=C/c1ccccc1`, the compound was called inactive.

With `CC(=O)C=C(C)C`, the compound was classed as inactive.

With `O=C1CCCN1`, the compound was called inactive.

In the case of `O=C1C(Cl)=C(Cl)C(=O)c2ccccc21`, the compound was classed as inactive.

For the compound `CC(C)OC(=O)Nc1ccccc1`, the outcome was inactive.

For `Cc1ccccc1C(=O)Nc1cccc(OC(C)C)c1`, the outcome was inactive.

For `BrCCBr`, the compound was classed as inactive.

As to `CC(C#N)CCC#N` (centres undefined), the compound was called inactive.

Regarding `CCCCOCCOC(C)=O`, the outcome was inactive.

In the case of `O=C(OC1CCCCC1)c1ccccc1C(=O)OC1CCCCC1`, the outcome was inactive.

`O=C(Cc1ccccc1)c1ccccc1`: the result was inactive.

As for `Cn1sc(Cl)cc1=O`, the AC50 is 77.2 µM (active).

As for `NC(=O)O`, the result was inactive.

As to `CCC[CH2][Sn]([Cl])([Cl])[Cl]`, the compound was classed as inactive.

As to `C=C(C)C#N`, the compound was called inactive.

Take `COc1cc(OC)nc(NC(=O)NS(=O)(=O)c2ncccc2C(=O)N(C)C)n1`: the AC50 was 1.74 µM (active).

Consider `Fc1ccc(C2(Cn3cncn3)OC2c2ccccc2Cl)cc1` (centres undefined), for which the compound was called inactive.

For the compound `O=C1C2(Cl)C3(Cl)C4(Cl)C(Cl)(Cl)C5(Cl)C3(Cl)C1(Cl)C5(Cl)C24Cl` (centres undefined), the AC50 was 7.07 µM (active).

For `COP(=O)(OC)OC`, the result was inactive.

Broadly, the AC50 is the concentration giving half of the maximal activity seen.
